Source: the supplement of paper PMC13380429

System: Vero E6 infected with SARS-CoV-2
Assay: inhibition of SARS-CoV-2 cytopathic effect; higher = more antiviral protection, active = above 15
Conditions: 48 h

Measured: inhibition of SARS-CoV-2 cytopathic effect

CCC(N)C(O)c1ccc(O)c(O)c1 (stereo not given) [ethylnorepinephrine]
inactive: 1 nM -0.61% | 8.33 nM 0.7% | 100 nM 0.54% | 833.33 nM -1.28% | 10000 nM -0.69%

COc1cccc(OC)c1OCCNC[C@H]1COc2ccccc2O1
inactive: 1 nM -0.3% | 8.33 nM 0.6% | 100 nM 0.45% | 833.33 nM 0% | 10000 nM 0.85%

CCN1CCN(Cc2ccc(Nc3ncc(F)c(-c4cc(F)c5nc(C)n(C(C)C)c5c4)n3)nc2)CC1 [abemaciclib]
inactive: 1 nM -2.71% | 8.33 nM -0.27% | 100 nM -1.26% | 833.33 nM 11.9% | 10000 nM 12.3%

c1nc2c(NC3CCCCC3)nc(Nc3ccc(N4CCOCC4)cc3)nc2[nH]1 [reversine]
inactive: 1 nM 3.13% | 8.33 nM 6.21% | 100 nM 1.52% | 833.33 nM -0.29% | 10000 nM -7.06%

CCN(c1ccccc1)c1cc(=NC)n(C)c(C)n1
inactive: 1 nM -6.18% | 8.33 nM -5.43% | 100 nM -5.42% | 833.33 nM -2.51% | 10000 nM -0.53%

OC[C@@H](O)[C@H]1O[C@@H]2O[C@H](C(Cl)(Cl)Cl)O[C@@H]2[C@H]1O [chloralose]
inactive: 1 nM 1.75% | 8.33 nM 3.01% | 100 nM 2.94% | 833.33 nM -0.88% | 10000 nM -0.85%

CC[C@@H](C)c1ccc(NC(=O)Cn2cnc3c2c(=O)n(C)c(=O)n3C)cc1 (racemic)
inactive: 1 nM -0.15% | 8.33 nM 0.22% | 100 nM -1.39% | 833.33 nM -1.04% | 10000 nM 3.52%

O=C(O)C(O)C(O)C(=O)O (stereo not given) [tartaric-acid]
inactive: 1 nM -3.77% | 8.33 nM -4.25% | 100 nM -5.86% | 833.33 nM -1.6% | 10000 nM -0.64%

CC(=O)OC[C@H]1O[C@@H](n2ccc(=O)[nH]c2=O)[C@H](OC(C)=O)[C@@H]1OC(C)=O [uridine-triacetate]
inactive: 1 nM -1.68% | 8.33 nM 0.37% | 100 nM 0.84% | 833.33 nM -3.59% | 10000 nM -0.59%
